# GDH-TPI counter-1 = counter-screen for M. tuberculosis FBA inhibitors: GDH-TPI coupled enzymes; GDH-TPI coupled enzyme counterscreen, NADH absorbance; inhibition, % at 4.8 µM; 360,000 compounds, 1.2% hits; AID 588335; in the data active means inhibition above about 30%;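 further: 0% = DMSO wells and 100% = wells lacking the enzyme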
# Mtb UGM inh = Mtb UDP-galactopyranose mutase inhibition; P9WIQ1; purified UGM, fluorescence polarization probe displacement; inhibition, % at 10 µM; 320,000 compounds, 0.06% hits; in the data active means inhibition above about 10%, passing the limit was not always enough
# FBA Mtb inh = Mtb fructose-bisphosphate aldolase inhibition. P9WQA3. purified M. tuberculosis FBA, fluorescence read-out. inhibition, % at 1 µM. 360,000 compounds, 2.3% hits. AID 588726;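 further: 0% = vehicle and 100% = reference inhibitor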
# Mtb betalactam = beta-lactam sensitization of Mtb H37Rv. M. tuberculosis H37Rv growth with meropenem, percent inhibition. 330,000 compounds, 0.27% hits. inhibition, % at 25 µM; call rule not given here;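 further: growth measured after seven days incubation then overnight dye step; 0% = bacteria only wells and 100% = bacteria with antibiotic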
# RecA intein inh = inhibitors of M. tuberculosis RecA intein splicing. P9WHJ3. cell-free RecA intein splicing, fluorescence. inhibition, % (test concentration not listed). 290,000 compounds, 0.75% hits; in the data active means inhibition above about 30%;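 further: 0% = vehicle wells and 100% = reference inhibitor control wells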
# Rv3671c inh = Rv3671c (M. tuberculosis) protease inhibition; P9WHR9; inhibition, % at 5.96 µM; 320,000 compounds, 0.048% hits; in the data active means inhibition above about 38%;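 further: extracellular domain of Rv3671c used as enzyme; 0% = enzyme with DMSO and 100% = no enzyme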
# Target sequence (P9WHR9 whole entry, looked up, the tested form may be a part): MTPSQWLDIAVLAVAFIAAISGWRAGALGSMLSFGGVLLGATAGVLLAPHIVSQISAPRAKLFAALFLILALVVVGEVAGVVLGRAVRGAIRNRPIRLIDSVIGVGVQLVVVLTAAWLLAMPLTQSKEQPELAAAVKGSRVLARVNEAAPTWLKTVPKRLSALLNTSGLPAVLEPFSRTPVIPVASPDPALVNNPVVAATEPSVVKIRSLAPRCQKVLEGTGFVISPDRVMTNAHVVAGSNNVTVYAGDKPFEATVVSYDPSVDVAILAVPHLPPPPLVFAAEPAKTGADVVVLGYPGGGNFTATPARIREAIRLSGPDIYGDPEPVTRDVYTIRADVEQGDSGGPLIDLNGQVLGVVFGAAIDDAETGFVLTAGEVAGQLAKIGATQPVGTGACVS
# Mtb FBA confirm = Mtb FBA inhibition, confirmed. shares compounds with FBA Mtb inh. purified M. tuberculosis FBA, fluorescence read-out. inhibition, % at 1 µM. 5,600 compounds, 78% hits. AID 651616;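 further: 0% = vehicle wells and 100% = reference inhibitor wells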
# GDH-TPI counter-2 = GDH-TPI inhibition counter-screen for FBA inhibitors; shares compounds with FBA Mtb inh; GDH-TPI coupled enzyme counterscreen, fluorescence; inhibition, % at 1 µM; 5,600 compounds, 81% hits; AID 652141; in the data active means inhibition above about 10%
# The depositor's hits bear a star; i = inactive; . = not tested or not shown; + = active, no number. Shown are actives, neighbours in structure and some others; about 4% of the full set was active somewhere. Unless noted, no stated cut-off is given here; in the data, active means inhibition above about 27%; inactive means the rest.
SMILES,GDH-TPI counter-1,Mtb UGM inh,FBA Mtb inh,Mtb betalactam,RecA intein inh,Rv3671c inh,Mtb FBA confirm,GDH-TPI counter-2
Cn1nc(C(C)(C)C)cc1C(=O)N1CCC(C)(C(=O)NS(=O)(=O)C2CC2)C1 (stereo not given),8,.,1,.,.,.,.,.
Cc1cc(=O)oc2cc(OCC(=O)OCC(=O)N3CCC(C)CC3)ccc12,10,0,42*,-4,-2,6,182*,131*
CCCCN(C(=O)C(C)N1C(=O)c2ccccc2C1=O)c1c(N)n(CC(C)C)c(=O)[nH]c1=O (stereo not given),1,3,6,-1,.,1,.,.
CCCc1cc(=O)oc2cc(C)cc(OCC(=O)NCC(O)c3ccccc3)c12 (stereo not given),10,-4,61*,3,-1,-1,161*,151*
O=C1c2ccccc2C(=O)N1CCc1ccccn1,1,-4,3,-16,0,1,.,.
COc1cc(-n2c(N)c(C(=O)NCc3ccco3)c3nc4ccccc4nc32)cc(OC)c1OC,12,1,14,-3,.,-1,.,.
O=C(C[C@H]1C/C=C\C[C@H](NC(=O)OCC2c3ccccc3-c3ccccc32)C(=O)O[C@H](c2ccccc2)CNC1=O)N[C@H](CO)Cc1ccccc1,9,-2,5,-1,.,-21,.,.
O=C(CS(=O)(=O)c1ccccc1)c1cc2cc(F)ccc2oc1=O,-6,2,62*,2,0,4,6,-5
CC(=O)c1ccc(NC(=O)CSc2n[nH]c(-c3cccnc3)n2)cc1,2,5,-2,6,0,6,.,.
Cc1cc(OC(C)C(=O)NCc2cccnc2)c2c3c(c(=O)oc2c1)CCC3 (stereo not given),6,-1,21,4,-1,-7,.,.
CCCCOc1ccccc1C1C(C(=O)OC)=CN(CC)C=C1C(=O)OC,20,-1,63*,-3,-113,6,7,1
COc1ccccc1/C=C1\N=C(C(C)(C)C)OC1=O,10,-1,5,-4,3,3,.,.
Nc1c(C(=O)OCC2CCCO2)c2nc3ccccc3nc2n1C1CCCC1 (stereo not given),10,4,49*,87,-17,-6,82*,58*
CC1(C(=O)NS(=O)(=O)c2ccc3ccccc3c2)CCN1C(=O)Cc1ccc(Cl)cc1Cl (stereo not given),9,.,-6,.,.,.,.,.
Cc1nc2scc(C)n2c(=O)c1S(=O)(=O)NCC1CCN(Cc2ccc(F)cc2)CC1,22,1,32*,-1,3,-11,121*,90*
O=C(Nc1ccc(N2CCOCC2)cc1N1CCOCC1)c1ccc(F)cc1,-5,0,1,4,.,5,.,.
Cc1ccc(CN2CCSc3ccc(C(=O)NCc4cccnc4)cc32)cc1,-1,-3,69*,1,1,6,26,23*
COc1ccc(N2CCN(C(=O)COC(=O)COc3cc(C)cc(C)c3)CC2)cc1,-4,0,-1,71,-3,-1,.,.
CN(C)CCCNc1oc(/C=C/c2ccccc2)nc1C#N,15,0,4,-5,-33,3,.,.
COC(=O)[C@@]1(Cc2ccc(F)cc2)[C@H]2c3cc(C(=O)N(C)C)n(C[C@H](O)CO)c3C[C@H]2CN1C(=O)c1ccccc1,3,-2,0,-8,.,0,.,.
COc1cc(/C=C/C(=O)Nc2ccncc2)cc(OC)c1OC,17,-2,38*,10,-3,3,74*,66*
N#Cc1cc2c(ccc3ccccc32)oc1=O,1,-1,73*,96,-85,-3,168*,141*
c1ccc(-n2cc(CN3CCCC3)c(-c3ccc4c(c3)OCO4)n2)cc1,-4,-8,25,-4,4,-6,.,.
Nc1c(C(=O)NC2CCCC2)c2nc3ccccc3nc2n1CC1CCCO1 (stereo not given),20,-1,47*,69,-458,-47,+,+
COC(=O)C1=CN(c2ccc(F)cc2)C=C(C(=O)OC)C1c1ccc(O)cc1,9,5,71*,-3,1,1,96*,82*
SMILES,GDH-TPI counter-1,Mtb UGM inh,FBA Mtb inh,Mtb betalactam,RecA intein inh,Rv3671c inh,Mtb FBA confirm,GDH-TPI counter-2
O=c1oc2ccc3ccccc3c2cc1-c1nnc(-c2ccccc2)o1,1,-2,51*,96,-366,7,39*,32*
COc1cccc(/C=C/C(=O)OCC(=O)Nc2cccc(S(=O)(=O)NC3=NCCCCC3)c2)c1,0,0,36*,4,.,-3,0,-10
Cc1ccc(S(=O)(=O)Nc2ccc(N3CCN(C)CC3)nc2)cc1,-2,1,0,-6,-2,8,.,.
CC1(C)CC(N2CCCC2)=CC(=[N+]2CCCCC2)C1,29,0,-2,-8,2,-9,.,.
Cc1cc(=O)n2[nH]c(C(F)(F)F)c(-c3ccccc3)c2n1,1,0,64*,-7,-1,-9,165*,135*
COc1ccc(OC)c(/C=C/C(=O)N(C)CC(=O)Nc2ccc(C)cc2)c1,25,-1,23,4,-34,-7,.,.
Cc1cc(=O)oc2cc(OCC(=O)N3CCN(Cc4ccccc4)CC3)ccc12,17,0,35*,-10,.,2,9,-3
O=C(Nc1ccc2c(c1)C(=O)N(c1ccccc1)C2=O)c1cccs1,-1,0,0,9,-1,-8,.,.
Cc1cc(OC(C)C(=O)NCC2CCC(C(=O)O)CC2)c2c(C)cc(=O)oc2c1 (stereo not given),9,0,86*,-5,.,-10,195*,190*
O=C(Nc1ccc(F)cc1)c1ccc2snnc2c1,5,5,46*,-2,0,-7,122*,114*
Cc1ccc(Cn2c(SCCN3CCCCC3)nc3c2c(=O)n(C)c(=O)n3C)cc1,6,-3,63*,-4,-1,-1,14,11*
COc1ccc(C(O)c2ncc(-c3cccc4ccccc34)[nH]2)cc1F (stereo not given),4,.,41*,.,.,.,36*,36*
CCC(C)n1c(/C=C/c2ccccc2)nc2ccccc21 (stereo not given),17,1,33*,86,0,-1,53*,32*
COc1cccc(/C=N/NC(=O)Cn2cnc3c2c(=O)n(C)c(=O)n3C)c1OC,-3,1,30*,12,-4,8,2,-2
COc1ccc(N2c3ccccc3CN(Cc3ccccc3)CC2Cc2cc(OC)c(OC)c(OC)c2)cc1 (stereo not given),28,.,3,.,.,.,.,.
Cc1cc(N2CCC(C)CC2)nc2ccc(N3C(=O)CCC3=O)cc12,10,3,59*,-12,3,1,98*,79*
CC(C)CN(C(=O)COC(=O)CCC(=O)c1ccc(F)cc1)c1c(N)n(Cc2ccccc2)c(=O)[nH]c1=O,4,0,6,1,-1,3,.,.
Cc1ccc(NC(=O)CSC(C)C(=O)OCc2cc(=O)oc3cc(O)ccc23)cc1 (stereo not given),12,.,41*,.,.,.,+,+
O=C(Cc1ccccc1)Nc1cccc(C(=O)O)c1O,5,1,76*,-5,-1,-10,82*,49*
CCCCNc1nnc(SCC(=O)c2c(N)n(C3CC3)c(=O)[nH]c2=O)s1,14,-1,-2,-12,.,-5,.,.

# Screening results (PubChem BioAssay)
